Experimental findings from PubChem BioAssay AID602125 (The Scripps Research Institute Molecular Screening Center, 2011) are described below.

Structures are written as SMILES. The campaign covered roughly 1,300 compounds. About 110 (8.5%) were called active. No stated cut-off is given here; in the data, active means inhibition above about 6.5%; inactive means the rest. A selection follows.

Usually inhibition stands for the change of the read-out against control, counted positive when it falls.

The test in a line: quenching of GFP signal – biochemical, fluorescence, artefact control for Rin1-Abl interaction inhibitor project (AID 602125).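 Further: ABL1-eGFP fusion protein alone without its partner RIN1-SBP; 0% = protein with vehicle and 100% = wells lacking protein.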 The settings on record: inhibitors/quenchers counterscreen, at 6.75 µM, hits give high values. For orientation: The purpose of a counterscreen is to sort out artefacts and off-target activity.
For `O=c1c2c(nc3n1CCCCC3)sc1c(O)cccc12`, the inhibition was 0.41% (inactive).
With `C=C1c2c(Cl)ccc(O)c2C(O)=C2C(=O)[C@]3(O)C(O)=C(C(N)=O)C(=O)[C@@H](N(C)C)[C@@H]3[C@@H](O)C12` (stereo not given in full), the inhibition is 14.2% (active).
As to `CSc1ncnc2c1ncn2CC(=O)C1CCC2C3CCC4=CC(=O)CCC4(C)C3CCC12C` (stereo not given), the inhibition is 0.43% (inactive).
Take `Oc1c(CN2CCN(c3ccc(F)cc3)CC2)cc(Cl)c2cccnc12`: the inhibition is 1.29% (inactive).
For the molecule `O=C(CC1SCCNC1=O)Nc1ccc(Cl)cc1` (stereo not given), the inhibition is 0.84% (inactive).
In the case of `Cc1cc(NC(=O)CSCC(=O)NC(C)c2ccccc2)no1` (stereo not given), the inhibition is 0.79% (inactive).
For the molecule `CC(=O)NC(c1cccs1)c1cc(Br)c2cccnc2c1O` (stereo not given), the inhibition is 4.24% (inactive).
For the molecule `CCOC(=O)N1CCN(C(=O)C2CCCN(c3ncnc4c3sc3cccc(F)c34)C2)CC1` (stereo not given), the inhibition was 0.85% (inactive).
With `Cc1nn(-c2ncc(C(F)(F)F)cc2Cl)c(=O)n1-c1ccccc1`, the inhibition was -0.58% (inactive).
`NS(=O)(=O)c1ccc(CCNC(=O)Nc2ccc(Cl)cc2)cc1`: the inhibition was 2.08% (inactive).
Regarding `Nc1cc(=O)c2[nH]cnc2[nH]1`, the inhibition is 0.27% (inactive).
Take `CCCn1c(N)c(C(=O)CSc2nnc(-c3cccnc3)n2-c2ccc(C)cc2C)c(=O)[nH]c1=O`: the inhibition was -2.86% (inactive).
The result for `Oc1cccc2cc(-c3ccncc3)cnc12` reads 11.6% (active); that for `Cc1ccccc1C(=O)N1CCC(C(=O)Nc2ccc(S(=O)(=O)N(C)C(C)C)cc2)CC1`, 0.2% (inactive).
With `CC(CCO)Nc1nc2c([nH]1)c(=O)n(C)c(=O)n2C` (stereo not given), the inhibition was -2.15% (inactive).
Take `OC[C@@H]1CN(Cc2ccc(Cl)cc2)C[C@H](n2cnc3c(NCc4ccncc4)ncnc32)O1`: the inhibition was 0.89% (inactive).
For the molecule `Cc1c(CC(=O)N2CCN(C(=O)C3COc4ccccc4O3)CC2)c(=O)oc2c(O)c(O)ccc12` (stereo not given), the inhibition is 21.4% (active).
Regarding `Cc1ccc(C(NC(=O)C2CCN(CCOc3ccc(Cl)cc3Cl)CC2)c2ccccn2)cc1` (stereo not given), the inhibition was -1.38% (inactive).
In the case of `O=C(COc1ccc(S(=O)(=O)NCCc2ccccc2)cc1)N1CCCC1`, the inhibition was -1.34% (inactive).
In the case of `O=C(CNCc1ccco1)Nc1cc(S(=O)(=O)N2CCOCC2)ccc1N1CCCC1` it was 2.49% (inactive); in that of `CC(=O)Nc1ccc(CN2CCC(Oc3ccc(C(=O)N4CCCC4)cc3)CC2)cc1`, -0.82% (inactive); in that of `C[C@@H]1CN([C@H](C)CO)S(=O)(=O)c2ccc(C#C[C@@H](C)O)cc2O[C@@H]1CN(C)Cc1ccc(-c2ccccc2)cc1`, -1.52% (inactive).
Take `C=CCn1c2ccccc2c2nnc(SCc3[nH]c(=O)[nH]c3C(=O)CCCCC(=O)OCC)nc21`: the inhibition is 0.3% (inactive).
`CCOC(=O)CN(C(=O)COc1nc(C)cc(C)c1C#N)c1ccc(Cl)cc1`: the inhibition was -1.77% (inactive).
In the case of `CN(C(=O)c1ccc(NC(=O)Cc2cccc(NC(=O)C3CCN(C(=O)c4ccccc4)CC3)c2)cc1)C1CC1` it was -0.72% (inactive).
For `O=c1ccc2c(-c3ccccc3S(=O)(=O)O)c3ccc(O)c(O)c3oc-2c1O`, the inhibition was 60.6% (active).
As for `COCCNC(=O)Nc1ccc2nc(-c3ccco3)c(-c3ccco3)nc2c1`, the inhibition was 15.8% (active).
The result for `CN(CC(=O)Nc1ccc(F)cc1)CC(=O)Nc1ccc(Cl)c(S(=O)(=O)N2CCOCC2)c1` reads -1.92% (inactive); that for `Nc1nc2n(n1)C(c1ccco1)CC(c1ccc(Cl)c(Cl)c1)N2` (stereo not given), -3.07% (inactive).
`O=C(NNc1c2ccccc2nc2ccccc12)c1cc2ccccc2cc1O`: the inhibition is 2.7% (inactive).
The result for `Cc1ccc(-n2c(SCC(=O)NCc3ccc4c(c3)OCO4)nnc2-c2cccnc2)c(C)c1` reads 0.57% (inactive); that for `CCOC(=O)N1CCC(c2cc(=O)n(-c3ccccc3)[nH]2)CC1`, -3.53% (inactive).
Turning to `CCc1cc2c(N3CCN(c4nnc(CC)s4)CC3)ncnc2s1`, the inhibition was -3.38% (inactive).
As to `CC(C)CNS(=O)(=O)c1ccc(C(=O)Nc2ccc3c(c2)OCO3)cc1`, the inhibition is -1.46% (inactive).
For the molecule `CCOc1ccc(-n2c(SCC(=O)NC3CCS(=O)(=O)C3)nnc2-c2cccnc2)cc1` (stereo not given), the inhibition is -0.86% (inactive).
Consider `COc1cc(C(=S)N2CCOCC2)ccc1O`, for which the inhibition is -0.21% (inactive).
As to `O=C(Nc1ccc(S(=O)(=O)Nc2ncccn2)cc1)c1cncc(Br)c1`, the inhibition is 0.85% (inactive).
As for `CC(OC(=O)c1ccccc1NCCO)C(=O)Nc1ccnn1C(C)C` (stereo not given), the inhibition was 0.13% (inactive).
As to `C#CCOCCOCCOCCNc1nc(N2CCN(C(=O)C(Cc3ccc(O)cc3)n3cc(C(N)CC(C)C)nn3)CC2)nc(N2CCN(C(=O)C(Cc3ccc(O)cc3)n3cc(C(N)C(C)CC)nn3)CC2)n1` (stereo not given), the inhibition is -1.04% (inactive).
As for `O=c1cc(CO)oc(CN2CCC(Cc3ccccc3)CC2)c1O`, the inhibition was 0.68% (inactive).
On to `COc1ccc(CNC(=O)c2cc(C(=O)C3CC3)c[nH]2)cc1`, for which the inhibition is 0% (inactive).
As for `C=CCn1cc(C(=O)NCc2ccc(Cl)cc2)c(=O)c2cc(S(=O)(=O)N(CC)CC)ccc21`, the inhibition was -0.53% (inactive).
Consider `O=C(c1cn(-c2ccccc2)nc1-c1cc2ccccc2oc1=O)N1CCOCC1`, for which the inhibition is -1.57% (inactive).
On to `CCOC(=O)N1CCN(C(=O)C2CCN(c3ncnc4c3sc3cccc(F)c34)CC2)CC1`, for which the inhibition is 1.39% (inactive).
Take `Cc1cccc(N(C)C(=O)CN2C(=O)COc3ccc(S(=O)(=O)N4CCCCCC4)cc32)c1`: the inhibition was -2.16% (inactive).
`Cc1cc2ccccc2n1CCNC(=O)COc1ccc2ccccc2c1`: the inhibition was 0.81% (inactive).
Turning to `CCOc1ccc(S(=O)(=O)N2CCCCC2)cc1NC(=O)CN1CCCC1c1cccs1` (stereo not given), the inhibition was -2.43% (inactive).
As to `CN(Cc1c(F)cccc1Cl)C(=O)CNC(=O)c1ccc2c(c1)OCO2`, the inhibition was 0% (inactive).
The result for `Cc1ccccc1CN1C[C@@H]2C[C@@H](c3ccc4nsnc4c3)N3CCC[C@@]23C1=O` reads 0.34% (inactive); that for `COC(=O)c1ccc(COC(=O)C2CCN(S(=O)(=O)c3c(Cl)cccc3Cl)CC2)o1`, 1.86% (inactive).
On to `CCc1ccc(CN(C)C(C)C(=O)Nc2ccc(S(=O)(=O)N3CCCC3)cc2)cc1` (stereo not given), for which the inhibition is -0.29% (inactive).
For the molecule `O=C(Nc1ccc(OC(F)(F)F)cc1)c1ccc2c(c1)no[n+]2[O-]`, the inhibition is 0.62% (inactive).
Turning to `CN(C)c1ccc(N/C=C/C(=O)C(F)(F)F)cc1`, the inhibition was 0.06% (inactive).
The result for `NC1=CC(=O)C(=O)c2cccnc21` reads 8.89% (active); that for `CCOc1ccc(CNC(=O)C2CCCN(c3nnc(C)c4c(C)n(-c5ccccc5)nc34)C2)cc1` (stereo not given), -0.63% (inactive).
